Reference: PubChem BioAssay AID1117319 (Southern Research Institute, 2015)
Where “and” joins values, the source holds several entries; their conditions need not be identical. Identical values can stand only once. The campaign covered roughly 260,000 compounds. About 1,500 (0.58%) were called active. Roughly 5% stayed inconclusive and do not appear here.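 The calls were made as follows: active = inhibition above a set limit at one or more doses, reproduced on every date tested; inconclusive = results disagree between test dates, or hit never tested in dose response; inactive = the rest.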 Only a sample is shown. Results with a measured potency or affinity are listed apart.

Target: Virion infectivity factor (Human immunodeficiency virus type 1 group M subtype B (isolate BH10)) + Virion infectivity factor (Human immunodeficiency virus type 1 group M subtype B (isolate BRU/LAI)) + Virion infectivity factor (Human immunodeficiency virus type 1 group M subtype B (isolate PCV12)) + Virion infectivity factor (Human immunodeficiency virus type 1 group M subtype B (isolate HXB2)) + DNA dC->dU-editing enzyme APOBEC-3G (Homo sapiens) (UniProt P69720+P69721+P69722+P69723+Q9HC16)
Experiment: inhibitors of Vif binding to APOBEC3G peptide, primary screen, biochemical, TR-FRET, GST-Vif 1-94, biotin-A3G peptide, dose response retest (AID 1117319);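 also: Vif residues 1-94 fused to GST binding biotinylated APOBEC3G peptide 110-148; 0% = full assay without inhibitor and 100% = GST in place of GST-Vif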
Settings: active compounds read high

inhibition, inactive:
NC(=S)NCc1cccnc1 -0.39%, CCn1cc(S(=O)(=O)CC(=O)NC2CCCCC2)c2ccccc21 -2.6%, CCOC(=O)N1CCN(S(=O)(=O)c2ccc(C)c(C(=O)NC3CCCCC3)c2)CC1 5.81%, CCNc1ccccc(-c2ccc3ccccc3n2)c1=O 14.5%, c1ccc2nc(-c3ccc4c(c3)OCO4)ccc2c1 5.74%, COc1ccc(NC(=O)c2cc(S(=O)(=O)N3CCCCC3)ccc2N2CCCCC2)cn1 5.2% and 0.78%, Cn1c(=O)c2c(ncn2CC(=O)N/N=C/C=C/c2ccccc2[N+](=O)[O-])n(C)c1=O 10.3%, O=C(N/N=C/C=C/c1ccccc1)c1ccncc1 -6.12%, O=C(/C=C/c1ccco1)Nc1cccnc1 1%, O=C(/C=C/c1ccco1)Nc1ccccn1 1.75%, COc1ccccc1/C=C/C=N/NC(=O)c1ccncc1 -1.29%, Cn1c(=O)c2c(ncn2CC(=O)N/N=C/C=C/c2ccccc2)n(C)c1=O 7.57%, O=C(C=Cc1ccco1)c1ccco1 3.42%, O=C(c1ccco1)N(c1ccccn1)c1ccccn1 3.18%, OC(CNCCNc1ncccc1C(F)(F)F)Cn1ccc2ccccc21 (configuration not stated) 4.3%, O=C(CNS(=O)(=O)c1ccc(Br)cc1)N1CCN(c2ccc(F)cc2)CC1 -8.26%, O=C(O)CNC(=O)CCn1nnc2ccccc2c1=O -2.36%, CCOc1cccc2sc(NC(=O)c3ccc(Br)s3)nc12 -37.3%, Cc1ccc(NC(=O)CCC(=O)N/N=C/c2cccs2)cc1C -6.77%, Cc1cc(C)n2c(SCCC(C)C)nnc2n1 10.9%, CCOC(=O)Oc1ccc2c(=O)c(Oc3cccc(C)c3)coc2c1 0.27%, CC(=O)N1CCSc2ccc(S(=O)(=O)NCCc3ccc(C)cc3)cc21 2.49%, Cc1ccc(SCc2c(C(=O)N/N=C/c3ccc(C)o3)nnn2-c2nonc2N)cc1 -4.93%, N#Cc1ccc(OCc2cccc(S(=O)(=O)N3CCOCC3)c2)cc1 0.78%, c1ccc(-c2nnc(-c3ccco3)o2)cc1 -6.32%, O=C(N/N=C/C=C/c1ccccc1)c1cccnc1 -6.59%, CC(/C=N/NC(=O)c1cccnc1)=C\c1ccco1 28.6%, CC(/C=C/c1ccco1)=N/NC(=O)c1ccc(C)nc1 1.76%, CC(/C=C/c1ccco1)=N\NC(=O)c1cccc(Cl)c1 -1.59%, CCc1c(C#N)c(SCCC(=O)Nc2cccc(OC)c2)nc2c1C(=O)CC(C)(C)C2 -3.29%, CC(C)(Cc1ccccc1)NC(=O)C(=O)c1cn(CC(=O)N2CCOCC2)c2ccccc12 6.86%, O=C(/C=C/c1ccccc1F)c1cccc([N+](=O)[O-])c1 -5.2%, O=C(CN(C(=O)CNS(=O)(=O)c1ccc(F)cc1)c1ccc(F)cc1)NCc1ccco1 -4.81%, Cc1ccc(/C=N/N2CCN(Cc3ccccc3)CC2)cc1 -2.27%, Cc1ccc(NCc2nnc(SCC(=O)Nc3ncc(C)s3)n2CC2CCCO2)c(C)c1 (configuration not stated) -1.98%, CC(=O)Nc1ccc(NC(=O)CSc2nnc(CNc3ccc(F)cc3)n2CC2CCCO2)cc1 (configuration not stated) -7.5%, COC(=O)Cn1ncc2c3ccccc3n(C)c2c1=O 4.81%, COc1ccc(OC)c(S(=O)(=O)N(C(C)=O)c2ccc3oc(=O)sc3c2)c1 13.9%, CC(=O)N(c1ccc2oc(=O)sc2c1)S(=O)(=O)c1ccccc1 7.75% and 2.73%, CCC(C)NC(=O)C1CCC(CNS(=O)(=O)c2ccc3c(c2)CC(C)N3C(C)=O)CC1 (configuration not stated) 4.98%, CCCOC(=O)c1c(NC(=O)CCC(=O)O)sc2c1CCCCC2 8.05%, Cc1ccc(OCCNC(=O)c2ccccc2N)cc1 8.93%, CC(=O)C1=C(c2ccccc2)NC(=O)NC1c1ccccc1OCC(=O)Nc1ccccc1 (configuration not stated) -2.45%, S=C(NCCc1ccccc1)Nc1ncccn1 4.03%, O=C1CCC/C(=N\NC(=O)c2ccc(CSc3cccc4cccnc34)cc2)C1 5.86%, O=C(N/N=C/c1ccc[nH]1)c1ccc(COc2cccc3cccnc23)cc1 9.25%, CC(Nc1nc(-c2ccccc2O)nc2ccccc12)c1ccccc1 (configuration not stated) 4.08%, CCOc1ccc(-c2cc(N3C(=O)Nc4ccccc4N3O)on2)cc1 19.2%, O=c1cc(-c2ccc(O)cc2)oc2ccc(O)cc12 28.2%, COc1c(O)c(O)c2oc(-c3ccccc3)cc(=O)c2c1OC -3.24%, O=C(O)c1ccccc1C(=O)NC1CCCc2ccccc21 (configuration not stated) -5.37%, Cc1cc(C)c(NC(=O)CN(C)CC(=O)N(C)CC(=O)Nc2c(Cl)cccc2Cl)c(C)c1 -11.3%, COc1ccc(CCNC(=O)COC(=O)/C=C/c2cccs2)cc1 8.83%, C=C(C)C1Cc2c(C)nn(-c3ccccn3)c2C1 (configuration not stated) -1.81%, Cc1nn(-c2ccccn2)c2c1-c1nc(N)ncc1CC2 5.31%, Nc1nc(SCC(=O)c2c(N)n(Cc3ccccc3)c(=O)[nH]c2=O)n[nH]1 -2.67%, CCCC(=O)NC(Nc1c(C)n(C)n(-c2ccccc2)c1=O)C(Cl)(Cl)Cl (configuration not stated) -6.76%, COc1ccc(CNS(=O)(=O)c2c(C)[nH]c(C)c2C(=O)N2CCCCC2)cc1 -4.48%, CCOC(=O)Cc1cc(=O)n2[nH]c(C(C)(C)C)cc2n1 2.01%, CCOC(=O)Cc1cc(=O)n2[nH]c(-c3ccccc3)cc2n1 3.98%, O=C1CCCC(O)=C1N=Nc1ccc2ncsc2c1 1.8%, CC(=O)N1CCc2cc(N=NC3=C(O)CCCC3=O)ccc21 11.2%, O=C1CCCC(O)=C1N=Nc1cccc(S(=O)(=O)N2CCOCC2)c1 -9.52%, CC1(C)CC(=O)C(N=Nc2ccc(S(=O)(=O)N3CCOCC3)cc2)=C(O)C1 4.95%, O=C1CCCC(O)=C1N=Nc1ccc(Cl)c(Cl)c1 -7.94%, Cc1nc2ccc(N=NC3=C(O)CCCC3=O)cc2s1 19.7%, O=Cc1cc(N=Nc2cccc(C(=O)O)c2)ccc1O 8.26%, O=C(O)c1cccc(N=NN2CCOCC2)c1 0.39%, Cc1cc(C)c2c(N)c(C(=O)N3CCc4ccccc4C3)sc2n1 2.97%, O=C(CSc1ccccc1C(=O)O)NC12CC3CC(CC(C3)C1)C2 -8.39%, COC(=O)C1=C(C)OC(N)=C(C#N)C1c1ccsc1 (configuration not stated) -0.64%, Cc1cnc(NC(=O)/C=C/c2ccc(Br)o2)s1 20.7%, O=C(/C=C/c1ccc(F)cc1)Nc1cccc(S(=O)(=O)N2CCOCC2)c1 -3.16%, Cc1ccc(/C=C/C(=O)Nc2ccncc2)o1 26.1%, Cc1ccc(/C=C/C(=O)Nc2ccc(S(N)(=O)=O)cc2)o1 5.06%, COc1ccc(NC(=O)/C=C/c2ccc(C)o2)cc1S(=O)(=O)N1CCOCC1 22.6%, Cc1ccc(/C=C/C(=O)Nc2nnc(C)s2)o1 30.1%, Cc1cc(-c2nnc(CCC(=O)N3CCN(Cc4cccc(F)c4)CC3)o2)c(C)o1 -7.15%, COc1ccc(OC)c(CN2CCN(C(=O)c3cccs3)CC2)c1 1.09%, COc1ccc(Oc2nc(-c3cccnc3)nc3ccccc23)cc1 -18.5%, CCC(OC(=O)c1nsc(Cl)c1Cl)C(=O)NC(C)(C)CC (configuration not stated) -6.48%, CC(NC(=O)c1cccc(S(=O)(=O)N2CCN(Cc3ccccc3)CC2)c1)c1ccc(Cl)cc1 (configuration not stated) 3.65%, CCOC(=O)c1cn2nc(Oc3ccc(NC(C)=O)cc3)ccc2n1 -0.1%, CC(NC(=O)c1ccc2nc(Cc3cccc(Cl)c3)oc2c1)c1ccncn1 (configuration not stated) 0.5%, CN(C)C(=O)CCc1ccc2c3c([nH]c2c1)[C@]1(CCC2CCCC2)[C@@H](C(=O)N2CCOCC2)C[C@H](CC(=O)NCCC2=CCCCC2)C(=O)N1CC3 4.07%, CCOc1ncccc1C(=O)OCC(=O)NC1CCCCCC1 -6.35%, Cc1cc(S(=O)(=O)Nc2ncnc3sccc23)ccc1F 1.05%, CCOC(=O)C(C)/C(C)=N/NC(=O)CCC(=O)Nc1cc(C)ccc1C (configuration not stated) 3.1%, CCOC(=O)c1nn(-c2ccccc2C)c(=O)c(C#N)c1C 12.1%, CCOC(=O)c1nc(C)n(-c2ccc(Cl)cc2Cl)n1 23.2%, O=C(Oc1c(-c2ccccc2)oc2ccccc2c1=O)c1ccccc1 -7.08%, N#Cc1c(-c2cccnc2)c2c([nH]c1=S)CCCC2 28.4%, Cc1ccc(-c2c(C(=O)Nc3ccccc3C)c(C)[nH]c(=S)c2C#N)o1 17.8%, Cc1ccccc1NC(=O)c1c(C)[nH]c(=S)c(C#N)c1-c1ccc(Cl)cc1 -0.84%, COc1ccc(-c2c3c([nH]c(=S)c2C#N)CCC3)cc1 -9.25%, N#Cc1c(-c2ccc(Cl)cc2)c2c([nH]c1=S)CCCC2 -9.58%, COc1ccc(OC)c(-c2c3c([nH]c(=S)c2C#N)CCCC3)c1 -14.3%
